ELG1 genotox: genotoxicity induction in ELG1-luciferase HEK293T cells. HEK293T ELG1-luciferase reporter, luminescence, 16 h. Potency, µM (titrated, usually from 46 µM), for inactives: top-dose activity change, positive = activation, usual class: activators. 330,000 compounds, 1.3% hits; note: % of control where 0% means no effect; nearly all actives have a fitted effect of over 60% in size
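Genotoxicity was scored as increased ELG1-luciferase reporter signal, measured by ONE-Glo luminescence (30 min, room temperature). Compound or vehicle exposure of the HEK293T reporter cells lasted 16 hr at 37°C.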
Rab9 prom act: activators of Rab9 promoter; Huh7 Rab9 promoter-luciferase reporter, luminescence, 24 h; Potency, µM (doses to about 9.22 µM), for inactives: at the highest dose activation, negative = inhibition, actives largely listed as activators; 320,000 compounds, 2.8% hits; AID 485297; note: % of control where 0% means no effect; nearly all actives have a fitted effect of over 60% in size
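Measured in stably transfected Huh7 cells bearing a Rab9 promoter–luciferase construct: 24 h compound treatment at 37 °C, followed by luminescence detection.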
FLuc modulator: firefly luciferase modulation, counter-screen for miR-21 project. purified FLuc, Km substrates, luminescence inhibition. Potency, µM (titrated, usually from 57.5 µM), inactives show at the highest dose activity change, negative = inhibition, actives largely listed as inhibitors. 360,000 compounds, 6.9% hits. AID 588342;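 note: plate controls were vehicle for no effect and reference inhibitor for full effect; nearly all actives have a fitted effect of over 55% in size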
Target sequence (P08659 whole entry, looked up): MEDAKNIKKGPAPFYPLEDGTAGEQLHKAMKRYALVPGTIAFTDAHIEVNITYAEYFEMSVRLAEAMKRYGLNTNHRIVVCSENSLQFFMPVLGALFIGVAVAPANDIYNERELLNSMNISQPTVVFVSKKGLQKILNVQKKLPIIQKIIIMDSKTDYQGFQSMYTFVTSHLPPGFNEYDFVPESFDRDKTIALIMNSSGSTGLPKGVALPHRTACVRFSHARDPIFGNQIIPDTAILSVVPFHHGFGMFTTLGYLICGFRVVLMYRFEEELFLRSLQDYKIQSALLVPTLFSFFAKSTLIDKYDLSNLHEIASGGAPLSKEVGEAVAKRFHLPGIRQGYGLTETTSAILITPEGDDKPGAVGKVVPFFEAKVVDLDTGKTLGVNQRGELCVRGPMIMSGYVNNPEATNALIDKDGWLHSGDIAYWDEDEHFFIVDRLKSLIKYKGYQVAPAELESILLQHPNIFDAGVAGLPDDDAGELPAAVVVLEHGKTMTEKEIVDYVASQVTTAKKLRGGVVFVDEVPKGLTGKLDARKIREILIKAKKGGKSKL
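Purified P. pyralis luciferase, 10 nM final, with Km-level 10 uM D-luciferin and 10 uM ATP in 50 mM Tris acetate pH 7.5, 10 mM Mg acetate, 0.01% Tween-20, 0.05% BSA; 6-point qHTS titration about 60 µM downward; luminescence read.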
SMN2 splice enh: SMN2 splice variant enhancement; HEK293 SMN2-luciferase splicing reporter, luminescence, 30-36 h; Potency, µM (doses to about 46.1 µM), for the others: at the highest dose activity change, positive = activation, usual class: activators; 210,000 compounds, 2.8% hits; AID 1458; note: % of control where 0% means no effect; nearly all actives have a fitted effect of over 55% in size
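qHTS luciferase splicing reporter: luminescence rises when SMN2 exon 7 is included in transfected HEK293 cells. Compound exposure lasted 30-36 h at 37C, with 4.5 mM final sodium butyrate as control, followed by a ONE-Glo read.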
NPC1 promoter act: activates the NPC1 promoter | Potency, µM (doses to about 9.22 µM), for inactives: top-dose activation, actives largely listed as activators | Huh7 NPC1 promoter luciferase reporter, 24 h | 320,000 compounds, 2.4% hits | AID 485313; note: % of control where 0% means no effect; nearly all actives have a fitted effect of over 60% in size
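Readout is luciferase luminescence, reflecting NPC1 promoter activation in stably transfected Huh7 cells after 24 h compound exposure at 37 °C in reduced-serum medium with 10% FBS.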
* hit, by the source's call; u = inconclusive; x = no result given; [ ] = remark or other dose. This is a sample that favours compounds with a hit; in the whole collection about 7.4% have one here. Calls come from the whole dose curve; as a rule, active = well fitted curve in the direction sought with a large enough effect; inconclusive = small, poorly fitted or top-dose-only effect, or another doubt; inactive = no such curve, though single readings can be large; an effect the other way counts as inactive or inconclusive. Potency is the fitted concentration of half-maximal effect.

SMILES | ELG1 genotox | Rab9 prom act | FLuc modulator | SMN2 splice enh | NPC1 promoter act
Cc1c(C(=O)Nc2ccc(Br)cc2)cnn1C | u | u | 13µM* | 13µM* | u
Cc1ccc(NC(=O)CSc2nnc(NC(=O)c3ccco3)s2)cc1 | 15% | 14% | 21µM* | 14% | 9%
O=C(N/N=C/c1cc(Cl)ccc1O)c1ccccc1Br | 16% | -24% | u | x | -25%
Cc1cc(C(=O)CSc2nnnn2C)c(C)n1C1CC1 | u | 2.8µM* | u | 10µM* | u
N#Cc1ccccc1NC(=S)NC(=O)c1cccs1 | 16% | 8% | 8.5µM* | x | -1%
CCOc1ccc(NC(=O)Nc2cnccn2)cc1 | 7% | u | u | u | 12%
Cc1ccc(OC(=O)c2snnc2C)cc1C | x | x | 3% | x | x
COc1ccc(CCN2CCCn3c2nc2c3c(=O)n(C)c(=O)n2C)cc1OC | -4% | 1% | 0% | x | 0%
COc1ccc(CNC(=O)CCCc2nnc3n(CCC(C)C)c(=O)c4sccc4n23)cc1 | x | x | 6% | x | x
COc1cccc(NC(=O)Cc2ccc3ccccc3c2)c1 | -1% | 16% | u | x | 0%
COc1cccc(NC(=O)c2ccc(NC(=O)C(C)C)cc2)c1 | u | u | 11µM* | x | u
COc1ccc(-n2ccnc2CN2CCCC(CO)(Cc3cccc(OC)c3)C2)cc1 (stereo not drawn) | -9% | 1% | 24µM* | x | -3%
O=C(/C=C/c1ccc(F)cc1)Nc1ccc(S(=O)(=O)Nc2ncccn2)cc1 | 3% | 1% | 17µM* | x | -1%
COc1ccccc1/C=N/NC(=O)CNC(=O)c1ccccc1 | -3% | -1% | u | x | 4%
O=C(COc1ccc(Br)cc1)NCc1cn2ccccc2n1 | -1% | 2% | -1% | x | -4%
Cc1cc(C)nc(N(C#N)CC(=O)c2ccccc2)n1 | -2% | -1% | 21µM* | x | 1%
CN(C)c1ccc(N=Nc2ccc(C(=O)O)cc2)cc1 | -6% | 0.0002µM* | 0.24µM* | x | 0.013µM*
Cc1noc(Cn2c(=O)c3ccccc3n(CC(=O)Nc3cccc(Cl)c3C)c2=O)n1 | x | x | -3% | x | x
Cc1ccc(/C=C2/SC(=S)N(C3CCCCC3)C2=O)o1 | 7% | 16% | 3% | x | 1%
Cc1cc(C)n(CCc2nc(-c3ccc(-c4ccccc4)cc3)cs2)n1 | u | 22% | 6.7µM* | -49% | 24%
O=c1nccc(N/N=C/c2ccccc2O)[nH]1 | 6% | -5% | u | x | -18%
Cc1cccc(C(=O)Nc2cccc(OCC(=O)O)c2)c1 | 1% | -8% | 15µM* | x | -4%
O=C(NCCOc1ccccc1)C1CCCCC1 | u | 3.2µM* | u | 20µM* | u
CCCSCCCNC(=O)C1CCN(C(=O)c2cc3sccc3n2C)CC1 | x | x | -11% | -29% | x
Cc1ccc(Cc2cnc(NC(=O)c3cccs3)s2)cc1 | -1% | u | 2.7µM* | 14µM* | 2.8µM*
SMILES | ELG1 genotox | Rab9 prom act | FLuc modulator | SMN2 splice enh | NPC1 promoter act
CN1CCN(C(=O)c2cc([N+](=O)[O-])cc([N+](=O)[O-])c2)CC1 | -7% | 3% | -4% | x | -1%
O=C(Nc1ccc(Cl)cc1C(=O)NCc1cccnc1)c1ccco1 | -1% | 0% | 0% | u | 4%
CCc1ccc(OCC(=O)Nc2cc(-c3nc4cc(C)ccc4o3)ccc2C)cc1 | x | x | u | 4% | x
Cc1ccc(-n2nnc(-c3nccs3)n2)cc1 | 0.23µM* | u | 0.12µM* | x | u
Cc1nc(NC(=S)NC(=O)c2cccs2)ccc1Br | u | 30% | 4.8µM* | u | 6%
Cc1cc(C(=O)CSc2nc3ccccc3o2)c(C)n1C1CC1 | 18µM* | 2.2µM* | 13µM* | 11µM* | 2.2µM*
ClC/C=C/CCl | x | x | x | 1% | x
COCCN1C2=C(C(=O)CC(C)(C)C2)C(c2ccc(OC)c(OC)c2)C2=C1CC(C)(C)CC2=O | -1% | -2% | 1% | x | -3%
Cn1cccc1C(=O)C(=O)Nc1ccc(F)c(F)c1 | u | 1.3µM* | 11µM* | 11µM* | 2µM*
CCCS(=O)(=O)Nc1cccc(-c2ccc3nnc(C)n3n2)c1 | u | -1% | 1% | 16µM* | -9%
COc1ccc(OCc2cc(C(=O)NCc3cccc(C)n3)no2)c(Cl)c1 | 26% | u | 24µM* | x | u
Cc1ccc(/C=C2/Sc3ccccc3N(CC(=O)NCC3CCCO3)C2=O)cc1 (stereo not drawn) | -9% | -1% | u | x | -1%
O=C(N/N=C(\c1ccccc1)c1ccccn1)c1cccc([N+](=O)[O-])c1 | u | -7% | 0% | -108% | -25%
Nc1nc2c(s1)CCc1c-2cnn1-c1ccccc1 | -11% | u | 6.7µM* | 11µM* | 0.79µM*
COc1ccc(NC(=O)NC2CCCCCCC2)cc1 | 9.2µM* | 1.4µM* | 6µM* | x | 0.89µM*
O=C(O)COn1c(-c2ccccc2)nc2ccc([N+](=O)[O-])cc21 | 18% | u | 15µM* | 29% | 26%
Cc1ccnc(NC(=O)c2ccc(OCC3CCCO3)cc2)c1 (stereo not drawn) | u | 0.13µM* | 0.95µM* | x | 0.28µM*
O=C1c2ccccc2NC(c2ccccc2Cl)N1N=C1CCCCCC1 (stereo not drawn) | u | -1% | 12µM* | -7%[1.84 µM] | -2%
COc1cccc(Sc2nc(-c3ccccc3)ncc2S(C)(=O)=O)c1 | 1% | -2% | 17µM* | x | -4%
CCS(=O)(=O)Nc1cccc(C2=NN(S(=O)(=O)c3ccc(C)cc3)C(c3ccco3)C2)c1 (stereo not drawn) | -7% | -3% | -10% | -10% | -2%
O=C(N/N=C/c1ccncc1)c1ccc(COc2cccc3cccnc23)cc1 | -9% | 9% | -19% | 12% | -2%
Cc1ccc(-n2ncc3c(=O)n(CC(N)=O)cnc32)cc1C | 6% | 11% | -19% | x | 8%
COc1cc(SC)ccc1C(=O)OCC(=O)NC1CCCC1 | u | u | 24µM* | -4% | 1%

Screening data as filed in PubChem BioAssay.
